Sampled rows, rich in hits. Any-hit rate of the full collection: about 4.3%.
FAS TE block: FAS thioesterase (human) inhibition; P49327; recombinant FAS-TE, OMFH fluorogenic substrate, fluorescence endpoint; inhibition, % at 15 µM; 360,000 compounds, 0.67% hits; AID 602261;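 active means compounds whose normalised, plate-corrected inhibition of enzyme fluorescence in the single-dose primary screen is 50% or more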
NR3A LBD binder: modulates the human NR3A ligand-binding domain; NR3A LBD differential scanning fluorimetry, Tm shift; 0% = protein alone, 100% = glycine-bound protein; Tm shift relative to glycine control, % at 25 µM; 340,000 compounds, 2.5% hits;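 active means melting temperature shift of at least 10% of the positive control shift, at one fixed dose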
rCAG binder: molecules binding r(CAG) RNA repeats; inhibition, % at 3 µM; r(CAG) RNA repeat, TO-PRO-1 dye displacement fluorescence; AID 651821; 370,000 compounds, 1.3% hits;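 active means inhibition above the plate cutoff, the mean of all test compounds on that plate plus 3 SD, cut at about 35% in these data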;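 further: higher means more dye released from RNA so lower well fluorescence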
NadD inh: NadD (S. aureus) enzyme inhibition. purified NadD enzyme, colorimetric absorbance read-out. inhibition, % at 20 µM. 360,000 compounds, 0.78% hits; in the data active means inhibition above about 26%
rCAG bind conf: r(CAG) RNA repeat binding, confirmation; inhibition, % at 3 µM; shares compounds with rCAG binder; 4,300 compounds, 70% hits; TO-PRO-1 dye displacement fluorescence;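 active means inhibition above a per-plate cutoff, the mean inhibition of sample wells plus 3 SD, cut at about 35% in these data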;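 further: loss of TO-PRO-1 fluorescence as compound displaces dye from 1x1 AA loop RNA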
DNA CAG counter: disrupts DNA CAG TO-PRO-1 complex, flagging rCAG hits. d(CAG) DNA oligo TO-PRO-1 dye displacement, fluorescence. shares compounds with rCAG binder. 4,300 compounds, 94% hits. inhibition, % at 3 µM;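 active means inhibition above its plate's cutoff, the mean test-well inhibition plus 3 SD, cut at about 4.8% in these data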;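 further: hits displace the dye from DNA and so lower well fluorescence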
Numbers stand for hits.

For O=c1[nH]c(C2CCN(S(=O)(=O)c3ccccc3)CC2)nc2c1nnn2Cc1ccc2c(c1)OCCO2 the results were FAS TE block inactive, NR3A LBD binder inactive, rCAG binder inactive and NadD inh inactive.
CCc1nnc(NS(=O)(=O)c2ccc(NC(=S)NC(=O)c3ccc(OC)c(OC)c3)cc2)s1 was read as FAS TE block inactive, NR3A LBD binder inactive, rCAG binder 67.6, NadD inh inactive, rCAG bind conf 68.2 and DNA CAG counter 32.4.
Screening Cc1cccc2c1c1ccc3c(c1n2C)C(=O)C=CC3=O returned FAS TE block inactive, NR3A LBD binder inactive, rCAG binder 39.5, NadD inh 50.2, rCAG bind conf inactive and DNA CAG counter 12.6.
`COC(=O)c1cc(NS(=O)(=O)c2ccc(N3CCC(C)CC3)c([N+](=O)[O-])c2)cc(C(=O)OC)c1` gave FAS TE block inactive, NR3A LBD binder 18, rCAG binder 55, NadD inh inactive, rCAG bind conf 60 and DNA CAG counter 19.
O=c1cc(-c2ccc([N+](=O)[O-])cc2)nc2cc(-c3ccc(F)cc3)[nH]n12 was read as FAS TE block inactive, NR3A LBD binder inactive, rCAG binder 34.6, NadD inh inactive, rCAG bind conf 50.2 and DNA CAG counter 15.2.
Screening COc1cc(N=Nc2cccc(S(N)(=O)=O)c2)c2ccccc2c1N returned FAS TE block inactive, NR3A LBD binder 12.9, rCAG binder 51.9, NadD inh inactive, rCAG bind conf inactive and DNA CAG counter 12.4.
Screening O=c1[nH]c(CN2CCN(c3ncccn3)CC2)nc2c(Br)cc(Br)cc12 returned FAS TE block inactive, NR3A LBD binder inactive, rCAG binder inactive and NadD inh inactive.
Screening CC(C)Oc1cccc(-c2n[nH]c(=S)n2N=Cc2ccc(OCc3ccccc3)cc2)c1 returned rCAG binder 50.6, rCAG bind conf 52.4 and DNA CAG counter 26.3.
Screening CCN(CC)S(=O)(=O)c1ccc(C(=O)Nc2cc(S(=O)(=O)N3CCOCC3)ccc2O)cc1 returned FAS TE block inactive, NR3A LBD binder inactive, rCAG binder 36, NadD inh inactive, rCAG bind conf inactive and DNA CAG counter 6.9.
Cc1c(Cl)cccc1NC(=O)CSc1sc2c(O)cc(=O)[nH]c2c1C#N was read as FAS TE block inactive, NR3A LBD binder inactive, rCAG binder 39.0, NadD inh inactive, rCAG bind conf inactive and DNA CAG counter 5.8.
`Cc1ccc(C(=O)Nc2ccccc2C(=O)O)cc1S(=O)(=O)Nc1ccccc1` gave FAS TE block inactive, NR3A LBD binder inactive, rCAG binder 67, NadD inh inactive, rCAG bind conf 46 and DNA CAG counter 15.
For CCOC(=O)[C@]12CCCC3=C1N(CCC3)C(=O)[C@@H](CC(=O)NCc1cccc3ccccc13)C2 the results were rCAG binder inactive.
For Cc1ccc2oc(C(=O)NCc3ccc(S(N)(=O)=O)cc3)cc(=O)c2c1 the results were FAS TE block inactive, NR3A LBD binder inactive, rCAG binder inactive and NadD inh inactive.
For Cc1ccc(S(=O)(=O)N2[C@@H](c3ccc(Cl)cc3)C(C(=O)O)=C[C@H]2C(C)(C)C)cc1 the results were FAS TE block inactive, NR3A LBD binder inactive, rCAG binder 48.2, NadD inh inactive, rCAG bind conf 41.7 and DNA CAG counter 11.0.
Cc1ccc(/C=C2\SC(=S)N(C3CCS(=O)(=O)C3)C2=O)o1 (configuration not stated) was read as FAS TE block inactive, NR3A LBD binder inactive, rCAG binder inactive and NadD inh inactive.
Screening O=C(O)CC/C(=C\c1cc([N+](=O)[O-])ccc1Cl)c1nc2ccccc2s1 returned FAS TE block inactive, NR3A LBD binder inactive, rCAG binder inactive and NadD inh inactive.
CC1CCc2c(C(=O)Nc3cccc(-c4nn[nH]n4)c3)csc2C1 (configuration not stated) was read as FAS TE block inactive, NR3A LBD binder inactive, rCAG binder 65, NadD inh inactive, rCAG bind conf 46 and DNA CAG counter 13.
COC(=O)c1cc(C(=O)c2cc(F)ccc2O)cn2c(=O)c3c(C)c(C)sc3nc12 was read as FAS TE block inactive, NR3A LBD binder inactive, rCAG binder inactive and NadD inh inactive.
Screening CCCC[C@@H](CCCc1ccc(F)cc1)CCC(=O)N(c1ccccc1)c1ccccc1 returned rCAG binder inactive.
Screening COc1ccc(C(=O)Oc2coc(CSc3nnc(NC(=O)c4cccs4)s3)cc2=O)cc1 returned FAS TE block inactive, NR3A LBD binder inactive, rCAG binder 34.8, NadD inh inactive, rCAG bind conf 51.5 and DNA CAG counter 16.4.
`O=C(Cn1cc(COc2ccc(Cl)c(Cl)c2)nn1)NS(=O)(=O)c1ccccc1OC(F)(F)F` gave FAS TE block inactive, rCAG binder 61.7, NadD inh inactive, rCAG bind conf 47.5 and DNA CAG counter 15.8.
COc1ccccc1Cc1c(-c2cccc(Cl)c2)nc2ccc(Br)cn12 was read as FAS TE block inactive, rCAG binder 38.0, NadD inh inactive, rCAG bind conf inactive and DNA CAG counter inactive.
For CC1(C(=O)NS(=O)(=O)c2ccc(F)cc2F)CCN1C(=O)CC(c1ccccc1)c1ccccc1 (configuration not stated) the results were FAS TE block inactive, rCAG binder 38, NadD inh inactive, rCAG bind conf inactive and DNA CAG counter 5.8.
`COc1ccc(-c2noc(C3CCCN(C(=O)Nc4ccc5c(c4)OCO5)C3)n2)cc1` (configuration not stated) gave rCAG binder inactive.
`COc1ccc(/C=C/S(=O)(=O)NCc2ccccc2)c(CNC(=O)OC(C)(C)C)c1` gave rCAG binder inactive.
For N#Cc1c(SCC(=O)Nc2ccc(Cl)cc2Cl)sc2c(O)cc(=O)[nH]c12 the results were FAS TE block inactive, NR3A LBD binder inactive, rCAG binder 44.2, NadD inh inactive, rCAG bind conf inactive and DNA CAG counter 13.3.
`O=C(O)CCc1ccc(S(=O)(=O)Nc2ccc(OCc3ccccc3)cc2)cc1` gave FAS TE block inactive, NR3A LBD binder inactive, rCAG binder inactive and NadD inh inactive.
COc1cccc(/C=C(/C#N)c2ccc(Cl)cc2)c1OCc1cccc(C(=O)O)c1 was read as FAS TE block inactive, NR3A LBD binder inactive, rCAG binder 42.0, NadD inh inactive, rCAG bind conf 69.0 and DNA CAG counter 29.3.
`O=C(COC(=O)c1ccc(Br)o1)Nc1ncc([N+](=O)[O-])s1` gave FAS TE block inactive, NR3A LBD binder inactive, rCAG binder inactive and NadD inh inactive.
For CC(=O)CC[C@@H]1CC[C@]2(CCCN(C(=O)C3CCCC3)C2)O1 the results were rCAG binder inactive.
O=C(O)CCC(=O)Nc1sc2c(c1C(=O)Nc1cccc3ccccc13)CCCCC2 was read as FAS TE block inactive, NR3A LBD binder inactive, rCAG binder 43, NadD inh inactive, rCAG bind conf inactive and DNA CAG counter 15.
Screening CCOC(=O)c1ccc(NC(=S)N2CCCC(C)C2)cc1 (configuration not stated) returned FAS TE block inactive, NR3A LBD binder inactive, rCAG binder inactive and NadD inh inactive.
`Cc1ccc(-c2nnc(NC3CCCCC3)c3ccccc23)cc1S(=O)(=O)N1CCN(C)CC1` gave FAS TE block inactive, NR3A LBD binder inactive, rCAG binder inactive and NadD inh inactive.
